Source: PubChem (National Center for Advancing Translational Sciences (NCATS))
Shown are actives, neighbours in structure and some others; about 3.2% of the full set was active somewhere.
p53 reactivation = restores transcriptional activity of mutant p53; H1299 p53-A138V BP100-luciferase reporter, luminescence, 24 h; Potency, µM (titrated, usually from 92.2 µM), for inactives: top-dose activity change, positive = activation, most hits filed as activators; 320,000 tested, 0.063% active; AID 504706; also: potency is read from the fitted curve at half-maximal effect; % of control where 0% means no effect; nearly all actives have a fitted effect of over 45% in size
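p53-null H1299 cells stably carrying temperature-sensitive p53-A138V and a BP100-luciferase reporter were pinned with compounds (4-point, 1:5 series) and held 24 hrs at 37 deg C. Luminescence was read 10 min after detection reagent.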
Nrf2 activator = activators of Nrf2 (ARE) signaling | AREc32 ARE-luciferase reporter (MCF7-derived line), luminescence, 24 h | Potency, µM (titrated, usually from 46.1 µM), for inactives: at the highest dose activation, hits mostly activators | 410,000 tested, 0.31% active; also: potency is read from the fitted curve at half-maximal effect; % of control where 0% means no effect; nearly all actives have a fitted effect of over 65% in size
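Reporter line AREc32 (ARE-Fluc), seeded overnight in OPTI-MEM with 5% FBS; compound pin-transferred, 24 hr at 37 deg C, 5% CO2; luminescent read-out.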
IL2 activator = IL-2 activation | IL-2 activation reporter assay, cell-based qHTS; stimulated with anti-CD3/CD4/CD28 beads; in transgenic mouse T cells | activation, % (series mostly up to about 46 µM) | 360,000 tested, 0.065% active; in the data active = activation above about 50%; inconclusive = mostly about 30% to 49%; also: 0% is about no effect
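Unstimulated transgenic mouse T cells; 60-min compound exposure; bead-based TCR/CD4/CD28 stimulation; 18 h culture, 37 degrees C; dual fluorescence (EGFP, DsRed) plate cytometry.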
BRCA1 expr act = increases BRCA1 expression. MCF7-BRCA1-FFLuc reporter, luminescence, 48 h; response scale: scaled: vehicle 0%, 10 µM genistein 100%. Potency, µM (doses to about 46.1 µM), without a hit: top-dose activation, usual class: activators. 380,000 tested, 1.1% active. AID 624202; also: potency is read from the fitted curve at half-maximal effect; nearly all actives have a fitted effect of over 80% in size
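MCF7-BRCA1-FFLuc cells, 2000/well in phenol-red-free MEM, attached 2 h then treated 48 h at 37 C. Luciferase luminescence read 15 min after reagent; normalized to genistein maximum activation (10microM) and DMSO, concentration-response fitted.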
A549 tox = counter-screen for Nrf2 inhibitors: cytotoxicity in A549 cells; A549 ARE-Fluc cells, CellTiter-Fluor viability, 18-24 h; AID 504648; Potency, µM (series often up to 46 µM), for inactives: top-dose activity change, negative = cytotoxicity, hits mostly inhibitors; 390,000 tested, 0.16% active; also: potency is read from the fitted curve at half-maximal effect; % is scaled to controls: 0 for no effect and ±100 for the full control effect
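A549 ARE_Fluc cells in 5% FBS OPTI-MEM were exposed to compounds in concentration-response for 18-24 h at 37 deg C. Viability was read by CellTiter-Fluor fluorescence (Ex 405/Em 525) after 30 min, before the luciferase read.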
Nrf2 inh = blocks Nrf2 signaling | A549 ARE-Fluc reporter, luciferase luminescence, 18-24 h | Potency, µM (series often up to 46 µM), for inactives: top-dose activity change, negative = inhibition, usual class: inhibitors | 360,000 tested, 2.1% active | AID 504444; also: potency is read from the fitted curve at half-maximal effect; % is scaled to controls: 0 for no effect and ±100 for the full control effect; nearly all actives have a fitted effect of over 60% in size
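Two sequential reads on A549 ARE_Fluc cells exposed to compound for 18-24 h: a CellTiter-Fluor fluorescence read for viability, then a luciferase luminescence read for Nrf2/ARE activity.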
An asterisk follows results filed as active; ? = inconclusive; / = not tested or not shown; [ ] = remark or other dose. Unless noted, calls follow the shape of the dose curve; as a rule, active = well fitted curve in the direction sought with a large enough effect; inconclusive = small, poorly fitted or top-dose-only effect, or another doubt; inactive = no such curve, though single readings can be large; an effect the other way counts as inactive or inconclusive.

SMILES | p53 reactivation | Nrf2 activator | IL2 activator | BRCA1 expr act | A549 tox | Nrf2 inh
COc1ccc(NC(=O)N2CCC(n3c(C)nc4cccnc43)CC2)cc1OC | / | -0.6% | / | / | -22.7% | /
CCCCOc1ccc(C2c3c(oc4ccccc4c3=O)C(=O)N2c2nc(C)c(C(=O)OCC)s2)cc1OC (configuration not stated) | / | -0.2% | / | / | -2.5% | 6.7%
Cc1ccc2oc(=O)c(/C=C(\O)CC(C)C)nc2c1 | ? | ? | -5.5 | -40.5% | -8.4% | -9.9%
Cc1ccccc1Cn1nnc(-c2ccc3c(c2)OCO3)n1 | ? | 2.9% | -0.4 | ? | -1.3% | 12.5%
Cc1ccc(C)c(N2CCN(C(=O)Cc3cn(C)c4ccccc34)CC2)c1 | -23.5% | 2.6% | -0.3 | -44.5% | ? | 20.6µM*
O=S(Cc1cc(Oc2ccccc2)nc(-c2ccccc2)n1)c1ccccc1 (configuration not stated) | -3.8% | 0.3% | -2.1 | -33.1% | -11.1% | 10.3µM*
CCC(C)NC(=O)CSc1nc2c(sc3ccccc32)c(=O)n1Cc1ccccc1Cl (configuration not stated) | / | -1.2% | / | / | -11.9% | /
COc1ccc(C)cc1NC(=O)C1CCN(S(=O)(=O)c2ccc3[nH]c4c(c3c2)CCCCC4)CC1 | / | 0.6% | / | / | -3.4% | 7.2%
COc1ccc(OCC(=O)N/N=C2\CCCc3ccccc32)cc1 | 15.3% | 2.8% | 0.1 | 13.5% | 7.7% | 3.4%
Cc1ccc(CN2CC(C(=O)Nc3ccc(C)c(S(=O)(=O)N4CCCCC4)c3)CC2=O)cc1 (configuration not stated) | / | 0.1% | -5.2 | -69.6% | ? | 20.6µM*
CCCCOc1ccc(CNC(=O)C2COc3ccc(OC)cc3C2)cc1 (configuration not stated) | / | -0.3% | / | / | 1.2% | /
CCOc1ccccc1N(C(=O)c1snc(C(N)=O)c1N)C(C(=O)NCCC(C)C)c1ccco1 (configuration not stated) | -9.2% | 0.5% | 1.2 | -51.4% | ? | 25.9µM*
CC1(C)Cc2nc3sc4c(SCC(=O)O)ncnc4c3cc2CO1 | -7.6% | -0.9% | -0.6 | -48.2% | 13.8% | ?
CC(c1ccccc1)n1c(SCC(=O)N2CC(=O)Nc3ccccc32)nc2ccccc2c1=O (configuration not stated) | -17.1% | 0.3%[9.22 µM] | 0.0 | -80.3% | -17.4% | 16.4µM*
COc1ccccc1N1CCN(c2ccc(=O)n(CC(=O)NCc3ccc(F)cc3)n2)CC1 | / | 0.4% | / | / | 19.0% | 23.7%
COc1ccc(CC(=O)Nc2nc(-c3ccc(OC)c(OC)c3)cs2)cc1OC | -7.5% | 2.6% | -2.5 | -63.3% | ? | 14.6µM*
CC(=O)Oc1c(Cl)cc(Cl)cc1/C=C/c1ccc2ccccc2n1 | 0.1% | 12.6µM* | -2.6 | -41.2% | 9.2% | 16.1%
NS(=O)(=O)c1ccc(Oc2ccc(S(N)(=O)=O)cc2)cc1 | -4.1% | -0.2% | -0.3 | 1.2% | -9.9% | -9.1%
CCOC(=O)c1c(C)c(C(=O)NCc2cccnc2)c(C)n1C | 1.8% | -0.5% | -1.7 | -5.6% | 0.0% | 17.1%
O=C(CSc1nnc(Cn2nnc3ccccc32)o1)N(Cc1ccc(F)cc1)c1ccccc1 | 10.5% | 4.9% | -1.1 | -81.0% | ? | 5.8µM*
NC(=S)n1[nH]c(-c2ccc([N+](=O)[O-])cc2)c(N=Nc2cccc(Cl)c2)c1=O | -1.2% | 1.2% | -0.6 | -61.0% | ? | 18.4µM*
S=C(NCCc1ccccc1)N1CCCC1 | / | 3.3% | 1.0 | 85.2% | -3.4% | ?
O=C(NCc1ccccc1)n1cc(P(=S)(c2ccccc2)c2ccccc2)c2ccccc21 | / | / | / | / | 0.5% | 8.2%
Cc1cc2n(n1)CCCN2C(=O)Nc1ccccc1C(F)(F)F | / | -0.3% | / | / | 1.5% | ?
CCN1C/C(=C/c2cccc([N+](=O)[O-])c2)C(=O)/C(=C/c2cccc([N+](=O)[O-])c2)C1 | -19.3% | 12.6µM* | -0.9 | -100.7% | -13.6% | 10.4%
SMILES | p53 reactivation | Nrf2 activator | IL2 activator | BRCA1 expr act | A549 tox | Nrf2 inh
O=C(c1ccc(OCC2CCCO2)cc1)N1CCc2ccccc2C1 (configuration not stated) | -1.4% | 4.2% | -2.1 | 11.2µM* | 0.3% | 26.6%
COc1cc(Cl)c(C)cc1Nc1c2c(nc3ccccc13)CCC2 | / | 0.5% | / | / | ? | 4.3%[9.27 µM]
COc1nnc(-c2ccc(N3CCCCC3)c(NC(=O)c3ccc(C)cc3)c2)c2ccccc12 | / | -0.3% | / | 2.1% | -0.9% | 6.9%
O=C(N/N=C/c1cccc([N+](=O)[O-])c1)c1cccs1 | ? | 29.1% | 1.8 | 12.6µM* | 0.4% | ?
O=C(CSc1nc(=O)n(Cc2ccncc2)c2c1CCC2)Nc1ccccc1 | / | 0.5% | / | -0.1% | -12.4% | /
CC(=O)CSc1nc(-c2ccccc2)[nH]c1S(=O)(=O)c1ccc(C)cc1 | / | -0.6% | / | / | -3.5% | -8.4%
CC(=O)C(C)Oc1ccc2c3c(c(=O)oc2c1)CCCC3 (configuration not stated) | 24.7% | 0.2% | -2.9 | 11.2µM* | -5.5% | -20.6%
CCCc1cc(C(=O)Nc2c(C)nn(Cc3ccc(Cl)c(Cl)c3)c2C)no1 | / | 3.8% | / | / | -14.8% | 16.4µM*
O=C(N/N=C/c1c(Cl)cccc1Cl)c1ccccc1F | 28.7% | 5.01µM* | 0.3 | -6.6% | 7.1% | ?
Cc1ccc(C(=O)N2c3ccccc3CC2C)o1 (configuration not stated) | 7.6% | 2.6% | 1.2 | 3.98µM* | 2.3% | ?
COc1ccc(OCC(=O)Nc2cc(-c3nn(C)c(=O)c4ccccc34)ccc2OC)cc1 | 0.4% | 0.6% | -0.5 | -63.1% | -13.9% | 23.1µM*
COc1ccccc1NS(=O)(=O)c1ccc(Cl)c(NC(=S)NC(=O)C2CCCC2)c1 | -5.3% | 3.4% | -2.1 | -88.8% | -3.5% | ?
CCc1ccc(C(=O)COC(=O)C(Cc2c[nH]c3ccccc23)NC(=O)c2ccc(Br)cc2)cc1 (configuration not stated) | / | 4.2% | / | / | -4.1% | 6.1%
CCN1CCN(c2ccc(S(=O)(=O)N3CCOCC3)cc2NC(=O)c2ccc(OCC(C)C)cc2)CC1 | / | 0.1% | 1.2 | 18.2% | -23.1% | 9.2µM*
COc1ccc(C(=O)c2c[nH]c3ccccc23)cc1 | / | 2.6% | -0.3 | 3.55µM* | ? | /
CSc1ccc(CNC(=O)c2cc3c(=O)n(Cc4ccco4)ccc3nc2C)cc1 | / | ? | / | / | -1.1% | ?
O=C(NCCNc1ccc([N+](=O)[O-])cc1C(F)(F)F)c1ccc(F)cc1 | -15.0% | 2.4% | -1.7 | -26.7% | ? | 20.6µM*
Cc1ccccc1CSCc1nc(N)nc(Nc2ccccc2C)n1 | 0.1% | 3.6% | 5.4 | 11.2µM* | 8.5% | -5.0%
Fc1ccccc1-c1nc2ccccc2[nH]1 | 1.3% | 10.5% | -0.1 | 3.98µM* | 10.7% | ?
CN(C)c1ccc(/C=C/c2ccnc3c(O)cccc23)cc1 | / | / | / | -71.2% | / | /
CCOC(=O)c1cc(-c2ccccc2)n(CCC(=O)Nc2ccc(Cl)c(C(F)(F)F)c2)c1C | / | -0.6% | / | / | ? | /
CC(C)n1cc(/C=N/Nc2ccc(C(=O)O)cc2)c2ccccc21 | ? | -2.3% | 0.3 | -29.1% | -2.6% | ?
